NLRP3 yeast inh – NALP3 inhibition in yeast. Yeast reconstituted NLRP3/ASC/caspase-1, beta-gal luminescence, 24 h. inhibition, % at 10 µM. actives 0.39% (n = 330,000). AID 2825;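 active means inhibition of 50% or more; inactive means inhibition below 50%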;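 further: plate controls were induced DMSO wells for no effect and uninduced yeast grown without galactose for full effect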
tim23-1 inh – tim23-1 yeast growth inhibition | S. cerevisiae tim23-1 growth, BacTiter-Glo luminescence, 24 h | inhibition, % at 20 µM | actives 1.3% (n = 330,000);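 active means growth inhibition of the mutant yeast at or above 50%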;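 further: temperature-sensitive mutant grown at 25 °C; plate controls were DMSO-treated mutant yeast for no effect and medium wells lacking yeast for full effect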
TIM10 inh – growth inhibitors of TIM10 yeast strain; actives 1.4% (n = 330,000); AID 463195; inhibition, % at 10 µM; S. cerevisiae TIM10 strain growth, BacTiter-Glo luminescence, 24 h;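 active means inhibition of 40% or more at the single tested concentration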;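 further: wild-type TIM10 isogenic control strain grown at permissive 25 °C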
NALP1 inh – inhibitors of NALP1 inflammasome in yeast. actives 0.61% (n = 280,000). inhibition, % at 10 µM. AID 2071. S. cerevisiae NALP1/ASC/caspase-1 growth, X-gal OD620, 72 h; in the data active means inhibition mostly above about 24%, no sharp cut-off; inactive means mostly below about 32%
tim10-1 inh – inhibits growth of tim10-1 mutant yeast | S. cerevisiae tim10-1 ts strain growth, BacTiter-Glo, 24 h | actives 2.2% (n = 330,000) | inhibition, % at 20 µM | AID 463190;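 active means inhibition of at least 40%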;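 further: mutant grown at 25 °C; 0% = DMSO wells with yeast and 100% = wells holding no yeast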
* = called active by the depositor; · = no result given. Rows were chosen to be rich in hits. Some 4.1% of all compounds tested hit in one or more screens of this group.

SMILES | NLRP3 yeast inh | tim23-1 inh | TIM10 inh | NALP1 inh | tim10-1 inh
O=C(O)CN(c1ccccn1)S(=O)(=O)c1ccccc1 | 3.7 | 28.8 | 15.5 | 43.2* | 2.5
Cc1cc(C(=O)COC(=O)C2=COCCO2)c(C)n1-c1ccccc1 | -8.1 | 25.6 | -4.0 | · | -7.5
c1cn2cc(CSC3CCCCC3)nc2s1 | 27.2 | 18.0 | 8.2 | 35.9* | 12.7
NC(=O)COc1ccc(/C=N/NS(=O)(=O)c2ccccc2)cc1 | 1.8 | -4.0 | 3.2 | 39.5* | 1.7
C(=N\Nc1nncc2ccccc12)/c1ccccn1 | 17.7 | 48.8 | 17.4 | 37.1* | -22.5
O=C(CCCOc1ccccc1)N1CCCCC1 | 16.3 | 14.3 | -0.8 | 32.6* | 7.0
Cc1cccc(N=Nc2c(C)[nH]n(C(N)=S)c2=O)c1C | 26.9 | 13.5 | 25.0 | 10.4 | 5.6
Cc1cc(C)c(NC(=O)/C(=C/c2ccccc2)c2ccccc2)c(C)c1 | · | · | · | 45.1 | ·
CCOc1ccc(C(=O)NC(=S)NC2CCCC2)cc1[N+](=O)[O-] | -6.2 | 23.3 | -5.2 | -5.9 | 19.0
Cc1cc(C(=O)NCCC(c2ccccc2)c2ccccc2)c(C)o1 | 22.8 | -0.9 | 31.1 | 40.4* | 25.2
CCC(C)(C(=O)NC1CCCC1)N(C(=O)Cc1cccs1)c1c(C)n(C)n(-c2ccccc2)c1=O (stereo not given) | -10.3 | -10.1 | 14.8 | -0.7 | 8.8
CSc1nn(-c2ccc(C(=O)OC(C(=O)NC(N)=O)C(C)C)cc2)c(=S)s1 (stereo not given) | 13.8 | 5.1 | -8.8 | 38.3* | 6.5
CCOC(=O)c1ccc(NC(=O)CSc2nncn2-c2cccnc2)cc1 | 10.7 | -0.8 | -17.5 | 13.6 | 12.8
CCN1CCN(CCCNC(=O)Cn2cc3c(n2)CCCC3)CC1 | -2.0 | -9.2 | 3.3 | 43.8* | 0.9
CN(C)CCN(C(=O)c1ccc2c(c1)CCCC2)c1nc2c(F)cccc2s1 | 15.8 | 22.2 | 24.0 | 41.8* | 19.4
CC(C)(C=O)C1=CC(=O)c2ccccc2C1=O | · | · | · | 47.7* | ·
CC(Oc1ccccc1)C(=O)OCC(=O)N1CC(=O)Nc2ccccc21 (stereo not given) | 5.8 | 4.2 | 3.3 | 24.1* | -3.7
CSc1nc2nc(-c3ccccc3)cc(C(F)(F)F)n2n1 | 13.8 | -4.4 | 2.9 | 27.1* | 0.4
Cc1noc(C)c1S(=O)(=O)N1CCC(C(=O)NC2CCN(Cc3ccccc3)CC2)CC1 | 3.5 | -7.5 | -7.9 | 39.2* | -2.1
CCC(C)NS(=O)(=O)c1ccc(OCC(=O)Nc2ccc3c(c2)OCO3)cc1 (stereo not given) | -17.7 | 1.2 | 7.4 | 41.3* | 1.2
Oc1csc(Cc2nc(-c3ccc(-c4ccccc4)cc3)cs2)n1 | 12.4 | 7.3 | 11.9 | 7.6 | 21.5
COc1ccc(NC(=O)Cn2c(=O)sc3ccccc32)c(OC)c1 | -4.3 | 16.4 | -5.7 | 39.4* | 26.8
C[C@H]1C(=O)N(C)CCN1C(=O)c1ccccc1OC1CCN(S(C)(=O)=O)CC1 | -0.4 | -0.6 | -4.0 | 24.0* | -12.4
CC(C)COc1cccc(C(=O)N(CC(=O)Nc2ccccc2C(F)(F)F)Cc2ccco2)c1 | 18.3 | 27.6 | 4.5 | · | 9.9
COc1cc2nc(NCC3CCCO3)n3nc(-c4cccnc4)nc3c2cc1OC (stereo not given) | 3.6 | 26.6 | 15.6 | 37.2* | 29.0
SMILES | NLRP3 yeast inh | tim23-1 inh | TIM10 inh | NALP1 inh | tim10-1 inh
COc1ccc(S(=O)(=O)N2CCC(C(=O)NCCC(=O)NC3CC3)CC2)cc1 | 17.4 | -2.1 | -1.8 | 34.0* | -3.5
CCOCCCNCc1cn(-c2ccc(F)cc2F)nc1-c1ccccc1C | 12.5 | 14.9 | 24.1 | 26.8* | 25.0
CC1(C)Cc2[nH]c3ccccc3c2C(C)(C)N1 | 7.1 | 14.4 | 11.9 | 10.4 | -18.7
CC1Oc2ccccc2C=C1/C=N/Nc1ccc(C(=O)O)cc1 (stereo not given) | 23.3 | -1.2 | -50.3 | -30.7 | -24.0
C[C@@H](c1ncncc1F)[C@](O)(Cn1cncn1)c1ccc(F)cc1F | · | · | · | 13.6 | ·
Cc1cccc(C)c1OCC(O)CN1CCC(CN2C(=O)c3cccc4cccc(c34)C2=O)CC1 (stereo not given) | 24.0 | -5.6 | -0.8 | 42.6* | 18.9
Cc1ccc(S(=O)(=O)N(C(=O)c2ccncc2)c2ccc(OC(=O)c3ccncc3)c3ccccc23)cc1 | 4.2 | 45.9 | 30.4 | 48.1* | 27.2
Cc1ccc(N2C(=O)C3CCC(C)(C2=O)C3(C)C)cc1 (stereo not given) | -3.3 | 14.9 | 20.6 | 15.6 | 11.6
CN(C(=O)COC(=O)CSc1ccc([N+](=O)[O-])cc1)C1CCS(=O)(=O)C1 (stereo not given) | 18.5 | -10.8 | -6.1 | · | -12.9
COc1ccc(C(CC(=O)Nc2ccccn2)N2Cc3ccccc3C2=O)cc1OC (stereo not given) | 1.0 | -2.7 | 2.5 | 19.2 | 11.9
O=[N+]([O-])c1ccccc1CNC(Cc1ccccc1)c1ccccc1 (stereo not given) | -3.7 | 29.4 | 32.3 | 9.2 | 36.4
COc1ccc(-n2c(/C=C3\C(=O)N(C)c4ccccc43)nc3ccccc3c2=O)cc1 | 22.5 | 33.2 | 11.7 | · | 24.3
CC(=O)n1c2ccccc2c2nc3ccccc3nc21 | 25.0 | 4.4 | 12.7 | 30.4* | 13.0
COc1ccc(N=C2S/C(=C\c3ccc(C)o3)C(=O)N2CC(C)C)cc1 | 14.2 | -3.8 | -26.5 | 39.9* | 5.1
O=C(Nc1ccc2c(c1)OCO2)Nc1cnccn1 | 10.0 | 10.8 | -11.5 | 11.0 | -3.5
Cc1ccc(-c2cnc(-c3ccncc3)o2)cc1 | -6.5 | -1.2 | 23.5 | 15.0 | 9.3
S=C(NCc1ccccc1)NC1CCSc2ccccc21 (stereo not given) | 24.0 | 28.0 | 21.6 | 27.0* | 22.8
Cc1ccc(C)c(Nc2nc3ccc(C)cc3n3cnnc23)c1 | 8.7 | -0.9 | -13.0 | 12.6 | 6.9
COc1cc(CNC(C)(C)CO)cc(Br)c1OCc1ccc(Cl)cc1Cl | 10.2 | 10.4 | 19.4 | 58.2* | 3.4
Cc1csc(NC(=O)c2oc3ccccc3c2C)n1 | 13.2 | 20.9 | -5.5 | · | -19.4
Cc1ccc(C)c(OCc2cc(C(=O)N3CCOCC3)no2)c1 | 14.0 | -2.5 | -2.6 | 8.9 | -0.5
COc1cc(NC(C)CCCN)c2ncccc2c1Oc1ccccc1 (stereo not given) | 3.6 | 7.0 | 8.7 | 58.1* | 18.7
COc1ccc(OC)c(C2=NOC(C(=O)Nc3cc(C)on3)C2)c1 (stereo not given) | -2.9 | 11.6 | 2.8 | 33.7* | 14.5
COCCCNC(=O)c1ccccc1Oc1ccccc1 | 2.9 | 3.1 | 12.3 | 5.6 | 3.6
O=C(Nc1ccccc1Cl)C1CCN(S(=O)(=O)c2cccc3nonc23)CC1 | 27.2 | 21.9 | -13.7 | 37.2* | 19.2
COc1ccc(CNc2nc(NCc3ccc(OC)cc3)n(C(=O)c3ccccc3[N+](=O)[O-])n2)cc1 | 9.8 | 19.7 | 1.5 | 3.8 | 9.7
CCOCCCNC(=O)CN1CCN(Cc2ccc(Cl)cc2)C1=O | -10.1 | 9.3 | 10.8 | -5.0 | -8.5
CCNC(=O)CSc1nc2ccccc2c(=O)n1-c1cc(OC)ccc1OC | 3.2 | 16.0 | 9.5 | · | 6.7
